Legend:
Test in all cases: PBM binding z-score (relative to random genomic background probes); higher = stronger binding; sequences stand for … in GC…GCGATTGACAGCGTAGAATGAAGG
[1] = system: RARb homodimer (NR concentration 270 nM)
How it was run: (§1)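 The probes on custom Agilent 4×180K protein-binding microarrays were double-stranded, with 34-nt variable regions bearing direct-repeat seeds, single-nucleotide variants, half-site ablations and random human genomic background sequences. Incubation lasted 1 h with ligand-free nuclear receptor dimers in PBS pH 7.4, 2% milk, 0.02% Triton X-100, 1 mM DTT, 0.2 mg/mL BSA and 0.4 mg/ml salmon testes DNA. Antibodies against each partner (one per run) detected bound dimers, and fluorescence scans were regression-normalized. Binding z-scores take the random background probes as reference.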

[2] = system: RARg:RXRa (NR concentration 270 nM, RXRa partner concentration 90 nM)
How it was run: as §1

[3] = system: RARg homodimer (NR concentration 270 nM)
How it was run: as §1

[4] = system: RXRa DBDmut IVT, anti-RXR (DBD mutation: RXRa K156A/R161A, NR concentration 90 nM)
How it was run: as §1

[5] = system: RXRa homodimer (NR concentration 180 nM)
How it was run: as §1

[6] = system: THRa:RXRa (NR concentration 90 nM, RXRa partner concentration 90 nM)
How it was run: as §1

[7] = system: THRa homodimer (NR concentration 90 nM)
How it was run: as §1

[8] = system: VDR homodimer (NR concentration 270 nM)
How it was run: as §1

With ATACCAAGGTGAACGTGAGGTCGTTGATACTAAC the PBM binding z-score [1] was 2.68, the PBM binding z-score [2] was 3.63 and the PBM binding z-score [3] was 1.98. It also gave a PBM binding z-score [4] of 1.19, a PBM binding z-score [5] of 2.68 and a PBM binding z-score [6] of 4.11. For the same sequence, the PBM binding z-score [7] was 3.14 and the PBM binding z-score [8] was 3.61.

CCTACTGTGCCAAAGGTCATTGATTCCAATGCTC was tested, and the PBM binding z-score [1] was 4.59, the PBM binding z-score [2] was 5.61 and the PBM binding z-score [3] was 5.21. It also gave a PBM binding z-score [4] of 2.09, a PBM binding z-score [5] of 6.46 and a PBM binding z-score [6] of 3.46. For the same sequence, the PBM binding z-score [7] was 1.72 and the PBM binding z-score [8] was 3.37.

For CGTCAAAGTTCAAGGTAACGTCACAGAAAGCAGC, the PBM binding z-score [1] was 4.13, the PBM binding z-score [2] was 5.4 and the PBM binding z-score [3] was 6.15. The PBM binding z-score [4] was 4.55, the PBM binding z-score [5] was 4.78 and the PBM binding z-score [6] was 3.12. The PBM binding z-score [7] was 1.48 and the PBM binding z-score [8] was 3.12.

ATAACGAGGGCACGCTGAGTTGATAGCAGAGTAG was tested, and the PBM binding z-score [1] was 1.27, the PBM binding z-score [2] was 1.72 and the PBM binding z-score [3] was 2.4. The PBM binding z-score [4] was 1.64, the PBM binding z-score [5] was 1.46 and the PBM binding z-score [6] was 2.07. The PBM binding z-score [7] was 0.209 and the PBM binding z-score [8] was 2.05.

Work on GCTATTAGTTGATAGGGCAACCGAATGATTCTCG yielded a PBM binding z-score [1] of 0.604, a PBM binding z-score [2] of 0.208 and a PBM binding z-score [3] of 0.649. It also gave a PBM binding z-score [4] of 0.36, a PBM binding z-score [5] of 0.26 and a PBM binding z-score [6] of -0.111. For the same sequence, the PBM binding z-score [7] was -0.518 and the PBM binding z-score [8] was 0.0585.

Work on CCGACTGGGACAAAGGTTACCATACTCAGTACGA yielded a PBM binding z-score [1] of 1.88, a PBM binding z-score [2] of 2.42 and a PBM binding z-score [3] of 1.43. The PBM binding z-score [4] was 0.478, the PBM binding z-score [5] was 2.21 and the PBM binding z-score [6] was 1.75. It also gave a PBM binding z-score [7] of 0.208 and a PBM binding z-score [8] of -0.0207.

With GATCCAGGGTCAAGGCCAGAGTACGCGTATTGAT the PBM binding z-score [1] was 3.61, the PBM binding z-score [2] was 5.58 and the PBM binding z-score [3] was 5.08. The PBM binding z-score [4] was 2.45, the PBM binding z-score [5] was 6.11 and the PBM binding z-score [6] was 3.65. The PBM binding z-score [7] was 1.11 and the PBM binding z-score [8] was 2.04.
